Data as given in PubChem BioAssay (NCATS).
Inconclusive results are not listed. Activity calls are given as the source filed them. Unless noted, calls follow the shape of the dose curve; as a rule, active = well fitted curve in either direction with a large enough effect (not every such curve was filed as active); inconclusive = small, poorly fitted or top-dose-only effect, or another doubt; inactive = flat fitted curve, though single readings scatter.

What was measured:
[1] = biological target: Cytochrome P450 1A2 (Homo sapiens) (UniProt P05177); experiment: p450-cyp1a2 (AID 410; calls by dose curve; also: potency is read from the fitted curve at half-maximal effect;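 as to activity change, negative = inhibition: -100% = full effect of reference inhibitor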)
Cytochrome P450 1A2 (Homo sapiens), sequence (P05177 whole entry, looked up): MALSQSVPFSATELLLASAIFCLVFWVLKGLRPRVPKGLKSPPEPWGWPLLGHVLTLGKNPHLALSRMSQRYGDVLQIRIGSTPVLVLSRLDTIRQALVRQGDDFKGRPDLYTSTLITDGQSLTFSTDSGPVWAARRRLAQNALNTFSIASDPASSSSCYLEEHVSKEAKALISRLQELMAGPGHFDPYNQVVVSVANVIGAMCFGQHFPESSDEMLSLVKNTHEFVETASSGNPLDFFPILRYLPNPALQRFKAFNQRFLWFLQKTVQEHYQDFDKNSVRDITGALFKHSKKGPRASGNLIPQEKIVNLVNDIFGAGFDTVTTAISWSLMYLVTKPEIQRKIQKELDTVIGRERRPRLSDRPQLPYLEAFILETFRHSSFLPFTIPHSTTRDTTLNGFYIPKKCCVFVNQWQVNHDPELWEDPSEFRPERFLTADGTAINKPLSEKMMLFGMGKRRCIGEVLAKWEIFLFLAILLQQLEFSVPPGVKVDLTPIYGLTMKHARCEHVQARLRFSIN
Summary of the method: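 Luminescent readout of luciferin formed from Luciferin-ME by human CYP1A2; data normalized against complete inhibition by 57 uM furafylline. Enzyme 20nM, substrate 100uM at Km, 100mM KPO4 buffer, 60 min reaction at room temperature.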

[2] = biological target: Glucocorticoid receptor (Homo sapiens) (UniProt P04150); experiment: GR-GFP Redistribution (AID 450;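 active = compounds whose dose series gives a full or clear partial fitted curve of increased nuclear translocation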; also: potency is read from the fitted curve at half-maximal effect); settings: U2OS GR-GFP nuclear translocation, laser cytometry, 2 h
Glucocorticoid receptor (Homo sapiens), sequence (P04150 whole entry, looked up, the tested form may be a part): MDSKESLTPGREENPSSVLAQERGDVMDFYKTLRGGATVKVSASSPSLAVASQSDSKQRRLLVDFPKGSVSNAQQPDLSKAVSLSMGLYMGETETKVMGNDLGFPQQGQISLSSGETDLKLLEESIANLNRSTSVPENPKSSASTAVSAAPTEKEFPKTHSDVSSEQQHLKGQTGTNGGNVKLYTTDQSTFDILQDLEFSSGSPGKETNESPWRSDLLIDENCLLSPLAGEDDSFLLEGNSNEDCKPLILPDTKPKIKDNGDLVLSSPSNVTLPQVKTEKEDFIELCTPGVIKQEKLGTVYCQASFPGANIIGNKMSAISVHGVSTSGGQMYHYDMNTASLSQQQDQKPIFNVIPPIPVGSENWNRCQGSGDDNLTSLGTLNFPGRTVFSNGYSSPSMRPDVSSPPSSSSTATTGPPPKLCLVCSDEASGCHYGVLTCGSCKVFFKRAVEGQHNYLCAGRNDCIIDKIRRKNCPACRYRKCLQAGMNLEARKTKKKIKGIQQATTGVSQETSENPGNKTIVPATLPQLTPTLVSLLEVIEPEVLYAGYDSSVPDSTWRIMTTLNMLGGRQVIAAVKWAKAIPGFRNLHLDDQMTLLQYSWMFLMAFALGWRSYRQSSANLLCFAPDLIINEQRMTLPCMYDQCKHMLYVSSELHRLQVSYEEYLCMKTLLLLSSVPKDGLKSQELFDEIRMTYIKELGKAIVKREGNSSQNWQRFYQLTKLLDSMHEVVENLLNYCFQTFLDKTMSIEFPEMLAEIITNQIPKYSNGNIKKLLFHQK

[3] = biological target: Glucocorticoid receptor (Homo sapiens) (UniProt P04150); experiment: GR-EFC Redistribution (AID 451; calls by dose curve; also: potency is read from the fitted curve at half-maximal effect); settings: CHO-K1 GR-EFC translocation, beta-gal luminescence, 2 h
Summary of the method: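 Translocation of GR-ED fusion to nuclear EA restores b-gal, read by luminescence after 1 h room-temperature detection. Engineered CHO-K1 biosensor cells, 1,000/well, exposed 2 h at 37 C to titrations up to 46 uM final.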

[4] = biological target: Mitogen-activated protein kinase 10 (Mus musculus) (UniProt Q61831); experiment: JNK3 AlphaScreen Assay (AID 530);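 also: kinase came from lysate of stimulated human HepG2 cells; signal reports phosphorylation of biotinylated GST-cJun 1-79 at Ser73 with 10 µM ATP; series mostly up to about 57 µM; % is scaled to controls: 0 for no effect and ±100 for the full control effect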
Summary of the method: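 Compound titrations were preincubated 15 minutes at room temperature with substrate, antibody and pre-activated JNK3-containing HepG2 lysate. Reactions were started with 10 uM ATP and stopped with EDTA-containing bead buffer for AlphaScreen detection.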

[5] = biological target: 3',5'-cyclic-AMP phosphodiesterase 4B (Homo sapiens) (UniProt Q07343); experiment: qHTS Assay for Inhibitors of PDE-IV (AID 607; active = well fitted activation curve with a large enough effect in the main read-out, with a control signal flat, not every such curve was filed as active; also: % of control where 0% means no effect)
3',5'-cyclic-AMP phosphodiesterase 4B (Homo sapiens), sequence (Q07343 whole entry, looked up): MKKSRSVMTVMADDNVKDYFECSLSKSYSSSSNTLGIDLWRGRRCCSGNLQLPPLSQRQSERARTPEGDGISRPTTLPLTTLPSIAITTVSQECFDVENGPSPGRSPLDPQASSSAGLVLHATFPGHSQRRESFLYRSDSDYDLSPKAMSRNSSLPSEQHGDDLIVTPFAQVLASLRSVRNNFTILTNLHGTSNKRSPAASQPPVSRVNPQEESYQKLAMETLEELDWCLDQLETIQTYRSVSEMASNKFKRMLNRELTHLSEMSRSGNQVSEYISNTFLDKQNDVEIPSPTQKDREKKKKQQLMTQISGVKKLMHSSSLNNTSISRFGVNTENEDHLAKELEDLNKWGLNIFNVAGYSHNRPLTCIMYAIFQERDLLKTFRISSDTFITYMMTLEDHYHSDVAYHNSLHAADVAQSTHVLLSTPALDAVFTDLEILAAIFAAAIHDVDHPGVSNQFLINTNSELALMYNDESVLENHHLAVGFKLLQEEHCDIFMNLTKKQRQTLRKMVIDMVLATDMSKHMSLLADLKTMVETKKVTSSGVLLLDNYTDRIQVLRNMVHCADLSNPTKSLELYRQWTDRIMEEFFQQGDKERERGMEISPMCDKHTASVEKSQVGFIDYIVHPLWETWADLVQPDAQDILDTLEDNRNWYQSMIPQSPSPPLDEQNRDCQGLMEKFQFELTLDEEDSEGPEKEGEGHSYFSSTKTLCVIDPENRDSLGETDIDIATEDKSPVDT
Summary of the method: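 HEK293 ACTOne cells with CNG channel (1000/well), endogenous PDE4; membrane potential dye, compounds up to 22.9 uM final. Fluorescence Ex 535/Em 590; RO 20-1724 (100 uM final) as reference.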

[6] = AP1 Signaling Pathway (AID 357); also: % is scaled to controls: 0 for no effect and ±100 for the full control effect
Summary of the method: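 AP-1-bla ME-180 cells with beta-lactamase reporter under AP-1 response element, stimulated with EC50 EGF; compounds titrated, 5 hours at 37 degrees Celsius. CCF4 read at 460/530 nm ratio; positive and negative modulators judged by AC50.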

[7] = NFAT Signaling Pathway (AID 444);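 also: carbachol stimulus at about its EC50 of 1 µM final; % is scaled to controls: 0 for no effect and ±100 for the full control effect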
Summary of the method: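 Read-out: CCF4 FRET ratio (460 nm/530 nm) after 1 h RT dye loading, used for %activity and AC50 from titration series. Cells: Jurkat NFAT-β-lactamase/M1 line, treated with compound plus 1 uM carbachol for 5 h, 37 °C.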

[8] = Stat Signaling Pathway (AID 446);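 also: ME-180 cervical cancer cells given 40 pM IL-6 alongside compound; SIE-controlled beta-lactamase reporter measured as 460/530 nm FRET emission ratio; % is scaled to controls: 0 for no effect and ±100 for the full control effect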
Summary of the method: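 ME-180 cells carrying a SIE-driven beta-lactamase reporter are stimulated with 40 pM IL-6 for 5 h at 37C in the presence of compound. The 460/530 nm FRET substrate ratio is read after 2.5 h at RT. Data are normalised to 300 pM IL-6 and to 125 nM JAK inhibitor controls.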

[9] = biological target: Lysosomal acid glucosylceramidase (Homo sapiens) (UniProt P04062); experiment: Glucocerebrosidase-p2 (AID 348; in the data active = potency below about 10 µM; also: potency is read from the fitted curve at half-maximal effect); settings: purified GBA, blue fluorogenic substrate, 40 min
Lysosomal acid glucosylceramidase (Homo sapiens), sequence (P04062 whole entry, looked up): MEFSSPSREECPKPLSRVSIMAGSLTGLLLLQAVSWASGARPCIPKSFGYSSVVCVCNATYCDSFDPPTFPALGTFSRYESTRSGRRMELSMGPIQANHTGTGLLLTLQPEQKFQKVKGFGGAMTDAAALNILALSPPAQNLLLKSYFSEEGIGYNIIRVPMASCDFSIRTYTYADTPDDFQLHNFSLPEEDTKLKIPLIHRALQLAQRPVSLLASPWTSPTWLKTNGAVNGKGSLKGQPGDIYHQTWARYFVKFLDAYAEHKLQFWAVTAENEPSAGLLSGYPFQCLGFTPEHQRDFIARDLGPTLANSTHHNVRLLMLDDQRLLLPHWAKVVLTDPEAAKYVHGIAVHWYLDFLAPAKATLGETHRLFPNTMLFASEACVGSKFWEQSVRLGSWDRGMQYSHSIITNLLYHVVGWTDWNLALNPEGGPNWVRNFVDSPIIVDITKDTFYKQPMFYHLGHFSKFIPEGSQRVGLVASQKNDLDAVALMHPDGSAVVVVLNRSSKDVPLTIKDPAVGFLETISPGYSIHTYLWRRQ
Summary of the method: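 Compounds titrated from 0.6 nM upwards against 0.2 nM enzyme in pH 5.9 citric acid/KH2PO4, taurocholate, tween-20; blue fluorogenic substrate 80 uM, 40 min room temperature, stopped and read Ex 365/Em 440 for AC50.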

[10] = biological target: Guanine nucleotide-binding protein G(i) subunit alpha-1 (Homo sapiens) (UniProt P63096); experiment: qHTS Assay for Inhibitors of RGS12 GoLoco Motif Activity (Green Fluorophore) (AID 879; active = well fitted curve in the direction sought with a large enough effect;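 also: 0% = labeled peptide with Gαi1 and full inhibition = labeled peptide alone without protein; negative values mean loss of peptide binding seen as reduced polarization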)
Guanine nucleotide-binding protein G(i) subunit alpha-1 (Homo sapiens), sequence (P63096 whole entry, looked up): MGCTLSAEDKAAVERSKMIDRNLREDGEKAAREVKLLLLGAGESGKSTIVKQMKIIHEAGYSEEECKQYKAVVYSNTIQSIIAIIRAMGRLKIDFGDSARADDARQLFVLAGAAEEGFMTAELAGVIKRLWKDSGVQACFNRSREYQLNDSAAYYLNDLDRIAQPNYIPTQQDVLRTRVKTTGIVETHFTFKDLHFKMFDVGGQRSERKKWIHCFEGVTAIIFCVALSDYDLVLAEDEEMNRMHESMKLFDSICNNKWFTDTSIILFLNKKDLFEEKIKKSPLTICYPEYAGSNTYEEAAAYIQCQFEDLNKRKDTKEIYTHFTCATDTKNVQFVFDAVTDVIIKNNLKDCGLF
Summary of the method: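 Fluorescence polarization assay: 50 nM Gαi1 with 10 nM FITC-labeled RGS12 GoLoco peptide in 10 mM Tris pH 7.5, 150 mM NaCl, 0.1 mM GDP, 0.05% NP40, 10 min at room temperature with compound.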

COC(=O)C[C@](O)(CCCC(C)(C)O)C(=O)O[C@@H]1C(OC)=C[C@]23CCCN2CCc2cc4c(cc2[C@H]13)OCO4
inactive: Potency [1] | Potency [2] > 46 µM | Potency [3] > 46 µM | outcome [4] | outcome [5]

Nc1ccc(S(=O)(=O)Nc2ncccn2)cc1
inactive: outcome [6] | Potency [1] | outcome [7] | outcome [8] | outcome [4] | outcome [5]

CC(C)c1ccc(Cn2ccc3c4c(N)nc(NC5CC5)nc4ccc32)cc1
inactive: Potency [2] > 46 µM | Potency [3] > 46 µM | outcome [4]
active: Potency [1] 1.58 µM

O=C(O)[C@H](Cc1c[nH]c2ccccc12)N1C(=O)c2ccccc2C1=O
inactive: Potency [9] > 11.4 µM | outcome [6] | activity change, negative = inhibition [1] -8.3% [at 2.29 µM] | outcome [7] | outcome [8] | Potency [2] > 46 µM | Potency [3] > 9.22 µM | activity change, negative = inhibition [4] -0.545% [at 11.4 µM] | outcome [5]

O=c1c2ccccc2nc2n1CCc1c-2[nH]c2ccccc12
active: Potency [1] 0.316 µM
inactive: outcome [7] | outcome [8] | Potency [2] > 46 µM | Potency [3] > 46 µM | outcome [4] | outcome [5] | outcome [10]

C[C@H]1C[C@@H]2[C@@H]([C@@H](O)C[C@@]3(C)[C@H]2CC[C@]3(O)C(=O)CO)[C@@]2(C)C=CC(=O)C=C12
inactive: outcome [6] | outcome [7] | outcome [8] | outcome [4] | outcome [5]

CN(C)CCCN=c1c2ccccc2n(C)c2[nH]c(=O)n(C)c(=O)c12
inactive: Potency [9] > 11.4 µM | outcome [6] | Potency [2] > 46 µM | Potency [3] > 9.22 µM | activity change, negative = inhibition [4] 0.481% [at 11.4 µM] | outcome [5]
active: Potency [1] 5.01 µM
